# Assay results taken from PubChem BioAssay (NCATS).
# Values joined by “and” are separate entries in the source; they are usually repeats but may differ in a detail not shown here. Equal entries are not always repeated. Results filed as inconclusive are left out. A call without a number means that no potency is given here. Unmarked numbers belong to inactive results. Active and inactive are the calls of the source. The call rests on the fitted dose curve; in most records, active means well fitted inhibition curve with a large enough effect; inconclusive means small, poorly fitted or top-dose-only effect; inactive means flat fitted curve, though single readings scatter. Numbered stars: 1 amine (or outer) side, 2 acyl side, 3 side chain; on linkers, the order of the positions; unused ones are H or OH. Bridge positions count the residues as written; N and C are the ends. Square brackets hold non-standard residues; d marks the D form. Peptide text beside a SMILES is read from it. I, II: the chains in the order shown. Actinocin(9to1) = Cc1c2oc3c(C)ccc(C(=O)[*:1])c3nc-2c(C(=O)[*:2])c(N)c1=O; NMeV = CN[C@H](C(=O)O)C(C)C; Sar = CNCC(=O)O
# Columns and labels:
# ECU = assay: qHTS profiling for inhibitors of Plasmodium falciparum proliferation (AID 504749); conditions: P. falciparum in erythrocytes, SYBR Green DNA, 72 h; series mostly up to 28.7 µM
# Summary of the method: (§1)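 Parasite proliferation within erythrocytes, 72 h exposure. Endpoint: SYBR Green I fluorescence after overnight lysis at room temperature. Controls: 0.29 uM artemisinin, DMSO.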
# FAB9 = assay: as above; conditions: P. falciparum in erythrocytes, SYBR Green DNA, 72 h; series mostly up to 28.7 µM
# Summary of the method: as §1
# GB4 = assay: as above; conditions: P. falciparum in erythrocytes, SYBR Green DNA, 72 h; series mostly up to 28.7 µM
# Summary of the method: as §1
# HB3 = assay: as above; conditions: P. falciparum in erythrocytes, SYBR Green DNA, 72 h; series mostly up to 28.7 µM
# Summary of the method: as §1
# ICS = assay: as above; conditions: P. falciparum in erythrocytes, SYBR Green DNA, 72 h; series mostly up to 28.7 µM
# Summary of the method: as §1
# N140 = assay: as above; conditions: P. falciparum in erythrocytes, SYBR Green DNA, 72 h; series mostly up to 28.7 µM
# Summary of the method: as §1
# P94_40 = assay: as above; conditions: P. falciparum in erythrocytes, SYBR Green DNA, 72 h; series mostly up to 28.7 µM
# Summary of the method: as §1
# PAD = assay: as above; conditions: P. falciparum in erythrocytes, SYBR Green DNA, 72 h; series mostly up to 28.7 µM
# Summary of the method: as §1
# PC15 = assay: as above; conditions: P. falciparum in erythrocytes, SYBR Green DNA, 72 h; series mostly up to 28.7 µM
# Summary of the method: as §1
# PC26 = assay: as above; conditions: P. falciparum in erythrocytes, SYBR Green DNA, 72 h; series mostly up to 28.7 µM
# Summary of the method: as §1
# PC49 = assay: as above; conditions: P. falciparum in erythrocytes, SYBR Green DNA, 72 h; series mostly up to 28.7 µM
# Summary of the method: as §1
# SC27B = assay: as above; conditions: P. falciparum in erythrocytes, SYBR Green DNA, 72 h; series mostly up to 28.7 µM
# Summary of the method: as §1
# TAB109 = assay: as above; conditions: P. falciparum in erythrocytes, SYBR Green DNA, 72 h; series mostly up to 28.7 µM
# Summary of the method: as §1
# TAB113 = assay: as above; conditions: P. falciparum in erythrocytes, SYBR Green DNA, 72 h; series mostly up to 28.7 µM
# Summary of the method: as §1
# TAB165 = assay: as above; conditions: P. falciparum in erythrocytes, SYBR Green DNA, 72 h; series mostly up to 28.7 µM
# Summary of the method: as §1
# W2 = assay: as above; conditions: P. falciparum in erythrocytes, SYBR Green DNA, 72 h; series mostly up to 28.7 µM
# Summary of the method: as §1
# CRL-7250 = normal cell line; assay: Cytotoxic Profiling of Annotated Libraries Using Quantitative High-Throughput Screening (AID 1296008); conditions: Five cell lines viability, CellTiter-Glo ATP luminescence, 48-72 h; max response: stronger effect = lower value
# Summary of the method: (§2)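 Compounds were pin-transferred onto cells and incubated 48 or 72 hr at 37 degree Celsius, 95% humidity. CellTiter-Glo was added, plates sat 10 min at room temperature, then ATP-coupled luminescence was imaged as the viability read-out.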
# HEK293 = assay: as above; conditions: Five cell lines viability, CellTiter-Glo ATP luminescence, 48-72 h; max response: stronger effect = lower value
# Summary of the method: as §2
# JCK = assay: qHTS profiling for inhibitors of Plasmodium falciparum proliferation (AID 504749); conditions: P. falciparum in erythrocytes, SYBR Green DNA, 72 h; series mostly up to 28.7 µM
# Summary of the method: as §1
# P93_24 = assay: as above; conditions: P. falciparum in erythrocytes, SYBR Green DNA, 72 h; series mostly up to 28.7 µM
# Summary of the method: as §1
# Further: nearly all actives have a fitted effect of over 60% in size.
# Potency means the concentration at half of the fitted maximal effect.
smiles,measurement,setting,value
CCCCCCCCCCCCCCCCCC(=O)OCC(O)CO (stereo unspecified),Potency,ECU,inactive
same,Potency,FAB9,inactive
same,Potency,GB4,inactive
same,Potency,HB3,inactive
same,Potency,ICS,inactive
same,Potency,N140,inactive
same,Potency,P94_40,inactive
same,Potency,PAD,inactive
same,Potency,PC15,inactive
same,Potency,PC26,inactive
same,Potency,PC49,inactive
same,Potency,SC27B,inactive
same,Potency,TAB109,inactive
same,Potency,TAB113,inactive
same,Potency,TAB165,inactive
same,Potency,W2,inactive
same,outcome,CRL-7250,inactive
same,max response,HEK293,-6.82%
CC(=O)c1ccc2c(c1)N(CCCN1CCC(CCO)CC1)c1ccccc1S2,Potency,ECU,inactive
same,Potency,FAB9,inactive
same,Potency,HB3,inactive
same,Potency,JCK,inactive
same,Potency,N140,inactive
same,Potency,P94_40,inactive
same,Potency,PAD,inactive
same,Potency,PC15,inactive
same,Potency,PC49,inactive
same,Potency,SC27B,inactive
same,Potency,TAB109,inactive
same,Potency,TAB113,inactive
same,Potency,TAB165,inactive
same,Potency,W2,1020 nM (active)
same,max response,CRL-7250,-7.11%
CN1CCN(C(c2ccccc2)c2ccccc2)CC1,Potency,ECU,inactive
same,Potency,FAB9,inactive
same,Potency,HB3,inactive
same,Potency,ICS,inactive
same,Potency,JCK,inactive
same,Potency,PAD,inactive
same,Potency,PC15,inactive
same,Potency,PC49,inactive
same,Potency,SC27B,inactive
same,Potency,TAB109,inactive
same,Potency,TAB113,inactive
same,Potency,TAB165,inactive
same,Potency,W2,2560 nM (active)
same,max response,CRL-7250,1.17% and 3.11%
same,max response,HEK293,-9.52%
COc1cc2c(cc1OC)C(C(C(=O)N(CCc1ccc(OC)c(OC)c1OC)CCc1ccc(OC)c(OC)c1OC)c1ccccc1)=NCC2 (stereo unspecified),Potency,ECU,2240 nM (active)
same,Potency,FAB9,11200 nM (active)
same,Potency,GB4,7570 nM (active)
same,Potency,HB3,5010 nM (active)
same,Potency,ICS,199 nM (active)
same,Potency,JCK,10000 nM (active)
same,Potency,P93_24,2240 nM (active)
same,Potency,P94_40,2510 nM (active)
same,Potency,PAD,1000 nM (active)
same,Potency,PC15,2510 nM (active)
same,Potency,PC26,4780 nM (active)
same,Potency,PC49,1000 nM (active)
same,Potency,SC27B,2240 nM (active)
same,Potency,TAB109,3160 nM (active)
same,Potency,TAB113,2820 nM (active)
same,Potency,TAB165,1260 nM (active)
same,Potency,W2,1070 nM (active)
same,max response,CRL-7250,-6.63%
Oc1ccc(Cl)c2cccnc12,Potency,ECU,inactive
same,Potency,FAB9,inactive
same,Potency,ICS,11200 nM (active)
same,Potency,JCK,inactive
same,Potency,N140,inactive
same,Potency,P93_24,inactive
same,Potency,P94_40,inactive
same,Potency,PAD,inactive
same,Potency,PC15,inactive
same,Potency,PC26,inactive
same,Potency,PC49,inactive
same,Potency,SC27B,inactive
same,Potency,TAB109,inactive
same,Potency,TAB113,inactive
same,Potency,TAB165,inactive
same,outcome,CRL-7250,inactive
CCCCOc1ccc(OCCCN2CCOCC2)cc1,Potency,ECU,inactive
same,Potency,FAB9,inactive
same,Potency,GB4,inactive
same,Potency,HB3,inactive
same,Potency,ICS,inactive
same,Potency,JCK,inactive
same,Potency,N140,inactive
same,Potency,P93_24,inactive
same,Potency,P94_40,inactive
same,Potency,PAD,inactive
same,Potency,PC15,inactive
same,Potency,PC26,inactive
same,Potency,PC49,inactive
same,Potency,SC27B,inactive
same,Potency,TAB109,inactive
same,Potency,TAB113,inactive
same,Potency,TAB165,inactive
same,Potency,W2,inactive
same,max response,CRL-7250,2.95%
CC[N+](CC)(CCNC(=O)C(=O)NCC[N+](CC)(CC)Cc1ccccc1Cl)Cc1ccccc1Cl,Potency,FAB9,1120 nM (active)
same,Potency,GB4,2390 nM (active)
same,Potency,ICS,1580 nM (active)
same,Potency,JCK,10000 nM (active)
same,Potency,P93_24,794 nM (active)
same,Potency,P94_40,316 nM (active)
same,Potency,PAD,2820 nM (active)
same,Potency,PC49,5010 nM (active)
same,Potency,SC27B,3980 nM (active)
same,Potency,TAB109,1410 nM (active)
same,Potency,TAB113,3160 nM (active)
same,Potency,TAB165,1260 nM (active)
same,Potency,W2,1200 nM (active)
same,outcome,CRL-7250,inactive
same,max response,HEK293,2.37%
CC(C)COC(=O)c1ccc(N)cc1,Potency,ECU,inactive
same,Potency,FAB9,inactive
same,Potency,GB4,inactive
same,Potency,HB3,inactive
same,Potency,ICS,inactive
same,Potency,N140,inactive
same,Potency,P93_24,inactive
same,Potency,PAD,inactive
same,Potency,PC15,inactive
same,Potency,PC26,inactive
same,Potency,PC49,inactive
same,Potency,SC27B,inactive
same,Potency,TAB113,inactive
same,Potency,TAB165,inactive
same,Potency,W2,inactive
same,max response,CRL-7250,2.7%
same,max response,HEK293,-1.38%
CN=C(NC#N)NCCSCc1csc(N=C(N)N)n1,Potency,ECU,inactive
same,Potency,FAB9,inactive
same,Potency,GB4,inactive
same,Potency,HB3,inactive
same,Potency,ICS,inactive
same,Potency,JCK,inactive
same,Potency,N140,inactive
same,Potency,P93_24,inactive
same,Potency,P94_40,inactive
same,Potency,PAD,inactive
same,Potency,PC15,inactive
same,Potency,PC26,inactive
same,Potency,PC49,inactive
same,Potency,SC27B,inactive
same,Potency,TAB113,inactive
same,Potency,TAB165,inactive
same,Potency,W2,inactive
same,max response,CRL-7250,1.65%
"Cc1c2oc3c(C)ccc(C(=O)N[C@@H]4C(=O)N[C@H](C(C)C)C(=O)N5CCC[C@H]5C(=O)N(C)CC(=O)N(C)[C@@H](C(C)C)C(=O)O[C@@H]4C)c3nc-2c(C(=O)N[C@@H]2C(=O)N[C@H](C(C)C)C(=O)N3CCC[C@H]3C(=O)N(C)CC(=O)N(C)[C@@H](C(C)C)C(=O)O[C@@H]2C)c(N)c1=O (I: T[dV]P[Sar][NMeV] / II: T[dV]P[Sar][NMeV]; ester I:1-I:C, II:1-II:C; linker I:N-II:N via Actinocin(9to1))",Potency,ECU,3.2 nM (active)
same,Potency,FAB9,11.2 nM (active)
same,Potency,GB4,4.8 nM (active)
same,Potency,HB3,5 nM (active)
same,Potency,ICS,2.5 nM (active)
same,Potency,N140,3.5 nM (active)
same,Potency,P93_24,5 nM (active)
same,Potency,P94_40,4.5 nM (active)
same,Potency,PAD,5 nM (active)
same,Potency,PC15,11.2 nM (active)
same,Potency,PC26,5.4 nM (active)
same,Potency,SC27B,6.3 nM (active)
same,Potency,TAB109,4 nM (active)
same,Potency,TAB113,6.3 nM (active)
same,Potency,TAB165,4.5 nM (active)
same,Potency,W2,5.4 nM (active)
same,Potency,CRL-7250,4.2 nM (active)
same,Potency,HEK293,2.1 nM (active)
NC(CS)C(=O)O (stereo unspecified),Potency,HB3,8910 nM (active)
same,Potency,ICS,2000 nM (active)
same,Potency,N140,11200 nM (active)
same,Potency,P93_24,10000 nM (active)
same,Potency,P94_40,12600 nM (active)
same,Potency,TAB109,10000 nM (active)
same,Potency,TAB113,10000 nM (active)
same,Potency,W2,4260 nM (active)
same,outcome,CRL-7250,inactive
same,max response,HEK293,-10%
CCCOC(C(=O)OC1CCN(C)CC1)(c1ccccc1)c1ccccc1,Potency,ECU,10000 nM (active)
same,Potency,FAB9,inactive
same,Potency,ICS,7940 nM (active)
same,Potency,PAD,inactive
same,Potency,PC49,inactive
same,Potency,W2,6010 nM (active)
same,max response,CRL-7250,-3.11%
